CSC inhib: cancer stem cell viability inhibitors, primary screen, luminescence; hit rate 1.1% among 300,000; inhibition, % at 7.5 µM; cancer stem cell-like cells viability; in the data active = inhibition above about 75%; tested in HMLE shEcad cells
Calb FLC: C. albicans growth inhibition with fluconazole, primary screen, CaCi-2 strain, Alamar Blue fluorescence; C. albicans CaCi-2 (fluconazole-resistant clinical isolate) + fluconazole, 48 h; growth inhibition, % (test concentration not listed); hit rate 0.57% among 300,000;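 active = growth inhibition above about 58% in most replicates, limit read from the data, passing the limit was not always enough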;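 note: all wells also contain fluconazole at 8 µg/ml as a sub-toxic cotreatment; 0% = median of DMSO wells and 100% = median of geldanamycin control wells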
Mdm2-MdmX inh: inhibitors of human Mdm2-MdmX association, primary screen, cell-based, luminescence, split luciferase, SaOS-2, uHTS | Protein Mdm4 (Homo sapiens) + E3 ubiquitin-protein ligase Mdm2 (Homo sapiens), … | SaOS-2 split-luciferase Mdm2/MdmX complementation | inhibition, % at 8 µM | hit rate 3% among 330,000 | AID 485346, 2010;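 active = inhibition of at least 50% at 8 µM in the primary screen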
MPTP inh: mitochondrial permeability transition pore inhibitors, primary screen, biochemical, isolated mouse mitochondria, absorbance; Ca2+ swelling absorbance, 30 min; inhibition, % at 10 µM; hit rate 1.4% among 360,000; AID 602449, 2012;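 active = inhibition of 50% or more, scaled per plate between neutral and stimulator controls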;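 note: 0% = DMSO wells given calcium and 100% = 1 mM EGTA wells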
Beta apoptosis: inhibitors of cytokine-induced beta cell apoptosis, primary screen, luminescence; protection from apoptosis, % (concentration not given with the values); INS-1E cytokine-induced death, ATP luminescence, 48 h; percent of positive-control rescue, neutral wells zero; hit rate 0.8% among 300,000;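 active = Every replicate reaches about 75%, or at least half do and their mean reaches it too, limit read from the data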;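 note: 0% = cytokine-treated negative control wells and 100% = positive control rescue; higher means more ATP so stronger rescue from cytokine killing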
MPTP counter: fluorescence retest of MPTP screen hits in isolated mitochondria, single concentration | shares compounds with MPTP inh | membrane potential, Rhodamine 123 fluorescence | inhibition, % at 10 µM | hit rate 78% among 5,000; in the data active = inhibition above about 22%;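 note: 0% = DMSO vehicle and 100% = positive control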
* = called active by the depositor; · = not tested or not shown. A selection: hits, their analogues and other compounds. The true share with any hit is near 4.8%.

SMILES | CSC inhib | Calb FLC | Mdm2-MdmX inh | MPTP inh | Beta apoptosis | MPTP counter
Cc1ccc(OC(=O)N(C)C[C@@H]2OCc3cnnn3CCCC(=O)N([C@@H](C)CO)C[C@@H]2C)cc1 | · | · | · | -1.4 | · | ·
O=C(CF)NC(NC(=S)Nc1cccc([N+](=O)[O-])c1)C(Cl)(Cl)Cl (configuration not stated) | -4.3 | -6.8 | 4.0 | 79.0* | -6.2 | 92.3*
C=C1C(=O)OC2CC3(C)OC3C3OC3C3=CC(OC3=O)C12 (configuration not stated) | · | · | · | -0.6 | · | ·
CCOC(=O)[C@]12Cc3ccc4ccccc4c3[C@H]1N(Cc1ccccc1)C(=O)c1ccccc12 | · | · | · | -0.3 | · | ·
CCC(=NCc1ccc2c(c1)OCO2)c1c(O)n(C2CCCCC2)c(=O)[nH]c1=O | 18.6 | -1.4 | 24.7 | 77.9* | 16.6 | 67.8*
Oc1cc(Cl)c(Cl)c(Cl)c1 | · | · | · | 94.9* | · | 87.0*

Bioassay records as filed in PubChem BioAssay.
